High-throughput results (PubChem BioAssay)
GSH bead fluor: compound fluoresces at 488/530 nm on GSH beads; GSH beads flow cytometry, compound fluorescence 488/530 nm; stronger effect = higher value; actives 0.25% (n = 190,000); AID 1776; fluorescence (KMESF) at 10 µM; in the data active means fluorescence above about 89;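 further: glutathione beads carrying GST-tagged Bcl family fusion proteins plus one bare bead set; values are compound well signal with DMSO vehicle wells as background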
Avidin bead fluor: compound fluoresces at 488/530 nm on avidin beads; compound fluorescence 488/530 nm, flow cytometry; stronger effect = higher value; AID 1775; actives 0.38% (n = 220,000); fluorescence (KMESF) at 10 µM; in the data active means fluorescence above about 47
RGS7-Gao reg: regulators of human RGS7-Galphao interaction. actives 0.35% (n = 220,000). Multiplexed bead flow cytometry, RGS7-Galphao binding; actives lie on both sides. AID 1439. binding response (% of control), % at 10 µM. P09471; in the data active means binding response below about 49% or above about 150%; inconclusive means no clear call, values can overlap the other calls; inactive means in between;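 further: fluorescent Galphao held in activated GDP-AlF4 state binding bead-coupled RGS7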
Target sequence (P09471 whole entry, looked up): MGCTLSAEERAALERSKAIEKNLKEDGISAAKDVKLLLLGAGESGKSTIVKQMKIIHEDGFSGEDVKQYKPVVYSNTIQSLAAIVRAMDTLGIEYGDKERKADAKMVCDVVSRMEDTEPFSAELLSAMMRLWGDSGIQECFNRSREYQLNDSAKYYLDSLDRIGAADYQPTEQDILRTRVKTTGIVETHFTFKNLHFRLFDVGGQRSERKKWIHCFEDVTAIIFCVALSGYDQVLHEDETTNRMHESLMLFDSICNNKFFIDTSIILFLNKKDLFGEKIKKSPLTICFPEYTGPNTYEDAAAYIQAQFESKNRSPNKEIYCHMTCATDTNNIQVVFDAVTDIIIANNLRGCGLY
RGS4-Gao reg: modulates binding of RGS4 to human Galphao; P09471; Multiplexed bead flow cytometry; actives lie on both sides; binding response (% of control), % at 10 µM; actives 0.33% (n = 220,000); in the data active means binding response below about 49% or above about 150%; inactive means in between;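 further: fluorescent Galphao activated with aluminum fluoride binding bead-coupled RGS4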
RGS8-Gao reg: modulates binding of RGS8 to human Galphao | P09471 | multiplexed bead flow cytometry; actives lie on both sides | response (percent of control binding), % at 10 µM | actives 0.34% (n = 220,000) | AID 1423; in the data active means response below about 60% or above about 140%; inactive means in between;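 further: Galphao activated as the GDP aluminium fluoride complex binding bead-coupled RGS8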
RGS16-Gao HTS: regulators of human RGS16-Galphao interaction; O15492+P09471; bead-based flow cytometry RGS16-Galphao binding, fluorescence; actives lie on both sides; binding response (% of control), % at 10 µM; actives 0.38% (n = 220,000); AID 1441;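 further: Galphao activated by GDP with aluminum fluoride before binding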
RGS-Gao: modulates binding between human RGS4 and Galphao; RGS4–Galpha-o binding response, % at 10 µM; shares compounds with RGS16-Gao HTS; AID 1504; multiplexed bead flow cytometry, RGS–Galpha-o binding; actives 99% (n = 1,600);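 further: fluorescently labeled Galpha-o bound to GDP with aluminium fluoride binding biotinylated RGS beads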
Target sequence (P09471 whole entry, looked up): as above
Target sequence (P49798 whole entry, looked up): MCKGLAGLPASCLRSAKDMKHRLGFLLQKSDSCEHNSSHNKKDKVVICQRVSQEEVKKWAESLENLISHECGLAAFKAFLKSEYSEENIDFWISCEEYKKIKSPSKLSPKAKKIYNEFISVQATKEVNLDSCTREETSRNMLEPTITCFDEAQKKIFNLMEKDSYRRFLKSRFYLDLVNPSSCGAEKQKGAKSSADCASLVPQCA
Avidin counter: biotin-avidin bead binding disruption counter-screen | AID 1783 | streptavidin beads, fluorescein-biotin binding, flow cytometry | 1,700 tested, under 10 active | inhibition, % at 10 µM | shares compounds with RGS16-Gao HTS;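 active means inhibition above 50%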;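 further: median green fluorescence of gated singlet beads compared with DMSO control wells; 0% = DMSO wells and 100% = complete loss of bead fluorescence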
RGS8-Gao single: confirmation of regulators of human RGS8-Galphao interaction | shares compounds with RGS16-Gao HTS | bead-based flow cytometry RGS8-Galphao binding, fluorescence; actives lie on both sides | binding response (% of control), % at 10 µM | actives 3% (n = 1,700) | AID 1836; in the data active means binding response below about 72% or above about 130%; inactive means in between;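 further: Galphao activated as GDP AlF4 complex before binding bead RGS8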
RGS7-Gao confirm: confirmation of regulators of human RGS7-Galphao interaction | shares compounds with RGS16-Gao HTS | bead-based flow cytometry RGS7-Galphao binding; actives lie on both sides | response (percent of control binding), % at 10 µM | actives 7.8% (n = 1,700); in the data active means response below about 75% or above about 130%; inactive means in between;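 further: fluorescent Galphao activated with GDP and aluminum fluoride binding bead-coupled RGS7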
RGS16-Gao conf: confirmation of regulators of human RGS16-Galphao interaction | bead-based flow cytometry, RGS16-Galphao binding; actives lie on both sides | AID 1838 | shares compounds with RGS16-Gao HTS | actives 4% (n = 1,700) | response (% of control binding), % at 10 µM; in the data active means response below about 74% or above about 130%; inactive means in between;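 further: Galphao activated as the GDP aluminium fluoride complex binding bead-coupled RGS16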
RGS4-Gao single: confirmation of regulators of human RGS4-Galphao interaction. shares compounds with RGS16-Gao HTS. RGS4-Galphao binding, multiplexed bead flow cytometry; actives lie on both sides. binding response (% of control), % at 10 µM. actives 4% (n = 1,700). AID 1840; in the data active means binding response below about 74% or above about 130%; inactive means in between
RGS19-Gao single: RGS19-Galphao interaction regulation, single point confirmation. shares compounds with RGS16-Gao HTS. bead-based flow cytometry RGS19-Galphao binding; actives lie on both sides. response (percent of control binding), % at 10 µM. actives 5% (n = 1,700); in the data active means response below about 50% or above about 160%; inactive means in between;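 further: 100% = no compound control and 0% = blank background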
An asterisk follows results filed as active; ? = inconclusive; nt = no result shown; [ ] = remark or other dose. A selection: hits, their analogues and other compounds. The true share with any hit is near 1.2%. Unless noted, how the calls were made is not given here.

SMILES	GSH bead fluor	Avidin bead fluor	RGS7-Gao reg	RGS4-Gao reg	RGS8-Gao reg	RGS16-Gao HTS	RGS-Gao	Avidin counter	RGS8-Gao single	RGS7-Gao confirm	RGS16-Gao conf	RGS4-Gao single	RGS19-Gao single
C=CCCC(=O)Nc1nc(C)c(-c2csc(Nc3cc(OC)ccc3OC)n2)s1	22	27	103	105	103	102	nt	nt	nt	nt	nt	nt	nt
COc1cccc(NC(=O)c2ccccc2-c2nc(-c3ccccc3)no2)c1	36	15	87	88	91	88	nt	nt	nt	nt	nt	nt	nt
Cn1c(SCC(=O)c2ccccc2)nnc1-c1cccc(N)c1	47	-2	77	60	89	-92*	60*	-1	104	108	106	105	105
O=C(NCCN1CCN(S(=O)(=O)c2ccc([N+](=O)[O-])cc2)CC1)C(=O)Nc1ccccc1	25	152*	221*[activator]	131	89	87	131*	-2	99	102	101	100	107
Cc1cc(NC(=O)c2ccco2)ccc1-n1cnnn1	11	13	105	101	96	104	nt	nt	nt	nt	nt	nt	nt
COc1cc2[nH]c(=O)n(Cc3ccc(C(=O)NC4CCCC4)cc3)c(=O)c2cc1OC	10	24	104	111	107	106	nt	nt	nt	nt	nt	nt	nt
Cc1ccc(S(=O)(=O)N/N=C/c2cccc([N+](=O)[O-])c2)cc1	13	6	80	83	74	-8.2*	83*	1	99	90	96	94	81
Cc1ccc(N2C(=O)c3cccc4c(Oc5ccccc5[N+](=O)[O-])ccc(c34)C2=O)c(C)c1	2	14	122	121	126	235*[activator]	121*	1	107	110	107	108	115
CC1CC(C)CN(C(=O)/C=C/c2ccc([N+](=O)[O-])s2)C1 (stereo unspecified)	15	nt	15*	18*	14*	11*	nt	-2	96	47*	82	58*	81
COc1ccccc1NC(=O)Cc1cccs1	25	13	99	99	99	101	nt	nt	nt	nt	nt	nt	nt
CCC(=O)NC1=C(Cl)C(=O)C(NC(=O)CC)=C(Cl)C1=O	nt	3	?	73	53*	8.6*	73*	-2	35*	54*	-3.1*	77	-6.5*
Cc1ccc(NC(=S)/N=C(\N)Nc2nc(C)c3cc(C)c(C)cc3n2)cc1C	11	20	100	98	98	98	nt	nt	nt	nt	nt	nt	nt
COc1cc(C(=O)OCC(=O)NC2CCS(=O)(=O)C2)ccc1OCc1c(C)noc1C (stereo unspecified)	15	73*	154*[activator]	100	104	125	100*	1	100	99	96	98	101
O=C(Nc1cccc(F)c1)C1CCN(C(=O)c2ccc(Cl)cc2)CC1	7	2	83	74	70	18*	74*	-2	100	98	98	98	108
CC(=O)NCC(=O)NNC1CC(=O)N(c2cccc(Cl)c2)C1=O (stereo unspecified)	nt	8	?	101	103	102	nt	nt	nt	nt	nt	nt	nt
COc1ccc(CCNC(=O)c2cnn(-c3ccc(C)c(C)c3)c2NC(=O)c2ccco2)cc1OC	45	nt	nt	nt	nt	nt	nt	-2	102	101	102	102	103
CCOc1cc([N+](=O)[O-])cc2c1C(=O)Nc1ccccc1O2	19	11	?	102	100	103	nt	nt	nt	nt	nt	nt	nt
COc1ccc(Cn2nnnc2C(c2cc3cc(C)ccc3[nH]c2=O)N2CCOCC2)cc1 (stereo unspecified)	23	15	98	98	99	99	nt	nt	nt	nt	nt	nt	nt
CCc1c(C(=O)Nc2ccccc2)c(C)[nH]c(=S)c1C#N	8	6	102	99	69	-59*	99*	2	81	130*[activator]	79	100	84
CCOC(=O)CSc1nc2ccccc2c(=O)n1CC1COc2ccccc2O1 (stereo unspecified)	18	-4	-14*	-26*	0.8*	-138	nt	-6	116	130*[activator]	120	124	122
O=C1COc2ccc(C(=O)COC(=O)CNC(=O)C3CCCCC3)cc2N1	13	12	167*[activator]	153*[activator]	145*[activator]	154	nt	1	94	92	98	93	102
O=C(CCSc1ccccc1)Nc1nnc(-c2cccs2)o1	19	7	79	82	92	87	nt	nt	nt	nt	nt	nt	nt
COc1ccc2c(=O)c3c(=O)n(Cc4ccco4)c(-c4ccc(C)cc4)nc3oc2c1	26	11	89	86	88	89	nt	nt	nt	nt	nt	nt	nt
Cc1cc(C)nc(SCc2ccc(C(=O)N/N=C3\CC(C)CC(C)(C)C3)cc2)n1 (stereo unspecified)	12	12	95	99	100	105	nt	nt	nt	nt	nt	nt	nt
NC(=O)CCC(NS(=O)(=O)c1ccc(Cl)cc1)C(=O)NCc1ccc(Cl)cc1 (stereo unspecified)	6	6	85	90	70	6.5*	90*	0	111	112	114	109	133
CCOC(=O)Nc1c(Cl)n(C)c(=O)n(C)c1=O	nt	8	?	103	101	103	nt	nt	nt	nt	nt	nt	nt
Cc1ccc(C)n1Cc1ccc(C(=O)O)cc1	12	21	49*	89	68	76	89*	nt	nt	nt	nt	nt	nt
COc1ccc(NC(=O)CCCn2c(=O)oc3ccccc32)cc1Cl	7	7	89	88	71	8.8*	88*	nt	nt	nt	nt	nt	nt
Cc1ccc(C2C3=C(CC(C)(C)CC3=O)Nc3onc(C)c32)cc1 (stereo unspecified)	35	nt	136	147	nt	141	nt	-1	102	104	100	103	100
O=C1NCC(O)=C1C=NC12CC3CC(CC(C3)C1)C2	30	13	100	102	107	106	nt	1	101	100	100	100	91
